In this assay the target is Solute carrier family 2, facilitated glucose transporter member 1 (Homo sapiens) (UniProt P11166). Briefly: ST_JUDE_LEISH: Cytotoxicity at 2uM final concentration against transgenic Leishmania Mexicana promastigotes LmGLUT1 that are glucose transport deficient and complemented with the human glucose transporter GLUT1. Activity is measured by DNA content using SYBR green in vitro. It counts as functional.
Chain of Solute carrier family 2, facilitated glucose transporter member 1 (Homo sapiens) (P11166 whole entry): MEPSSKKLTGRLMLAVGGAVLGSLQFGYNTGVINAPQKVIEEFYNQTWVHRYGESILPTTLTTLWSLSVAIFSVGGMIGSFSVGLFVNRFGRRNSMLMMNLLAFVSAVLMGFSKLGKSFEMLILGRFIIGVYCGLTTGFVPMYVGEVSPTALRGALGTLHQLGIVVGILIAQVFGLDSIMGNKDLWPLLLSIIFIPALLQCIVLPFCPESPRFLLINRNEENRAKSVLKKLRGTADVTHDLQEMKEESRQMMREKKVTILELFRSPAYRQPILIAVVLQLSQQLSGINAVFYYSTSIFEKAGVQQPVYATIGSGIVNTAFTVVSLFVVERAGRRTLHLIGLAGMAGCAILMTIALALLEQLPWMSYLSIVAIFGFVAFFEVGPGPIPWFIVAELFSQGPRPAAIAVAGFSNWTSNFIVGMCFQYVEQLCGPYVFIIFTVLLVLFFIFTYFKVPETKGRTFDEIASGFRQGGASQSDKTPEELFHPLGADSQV
Usually inhibition stands for the drop in the measured response relative to a control, in per cent. For `CNCC(C)(C)c1nc(-c2ccc(Cl)c(O)c2)c(-c2ccncc2)[nH]1`, the inhibition was -1.98%. As for `CCn1c(C)c(C)c2cc(C(=O)Nc3ccon3)ccc21`, the inhibition amounted to 1.66%.

In the case of `O=C(N[C@@H](CC1CCCCC1)C(=O)NC1CCCCCC1)c1ccc(O)c(-c2ccc(Cl)c(Cl)c2)c1`, the inhibition was -0.25%. For `COc1ccc2nccc([C@@H](O)CN3CCC(NCCOc4ccncc4)CC3)c2c1` the value was -0.38%.

For the compound `CN(C)CCN(C)C(=O)c1cc(-c2ccncc2)c(-c2ccc(Cl)c(O)c2)o1`, the inhibition came out at 8.43%. For `COc1ccc2c(NN=Cc3ccccn3)ccnc2c1`, the inhibition is 13.7%. For `Cc1ccc(C)c(NC(=O)Nc2ccc(Nc3nc(C)cc(N4CCOCC4)n3)cc2)c1` the value was 1.4%; for `N#Cc1ccc(NC(=O)N2CCCN(CCCCCNC(=O)/C=C/c3ccc(Cl)c(Cl)c3)CC2)cc1`, 1.89%. Consider `O=C(Cn1c(CCc2cccc(F)c2F)nc(=O)c2ccccc21)N(CCCN1CCCCC1)Cc1ccc(-c2ccc(C(F)(F)F)cc2)cc1`, for which the inhibition was 2.28%. For `COc1cc2ncnc(Nc3ccc(Br)c(Cl)c3)c2cc1OC` the value was 5.07%.

With `O=C(NCc1cccc2ccccc12)c1ccc(CNC2CCN(Cc3ccccc3)CC2)cc1`, the inhibition turned out to be 1.65%.

`CN1CCN(CCCN(Cc2cccc(-c3ccc(CNCCc4ccccc4)cc3)c2)C(=O)c2cccs2)CC1`: the inhibition was 4.14%. For `O=C(Nc1ccc(OC2CCN(Cc3ccc(F)cc3)C2)c(Cl)c1)c1ccc(F)cc1` (stereo not given) the value was -0.04%; for `Fc1ccc2[nH]c(-c3ccc(-c4cccc(CN5CCC(CCN6CCCCC6)CC5)c4)cc3)nc2c1`, 2.93%. For `CC(=O)c1ccc(-c2ccc(C(=O)NCCCCN3CCC(c4ccc5c(c4O)CCCC5)CC3)cc2)cc1` the value was 3.01%; for `Cc1ccc(Nc2cc(C)nn2-c2nc(C)cc(O)n2)cc1`, 75.4%.

As for `N=C(N)c1ccc(NN=Cc2ccc(Oc3ccc(C(=N)N)cc3)cc2)cc1`, the inhibition turned out to be 3.43%.

For the compound `O=C(NCCN1CCCC1)N1CCCN(c2ncnc3cc(-c4ccc(Cl)cc4)sc23)CC1`, the inhibition was 0.21%. Under `COc1ccc(N2CCN(c3nc(N)c4cc(OC)c(OC)cc4n3)CC2C)cc1` (stereo not given) stands 0.19%; under `CN1CCN(Cc2ccc(-c3ccc4c(Nc5ccc(F)cc5Cl)ccnc4c3)o2)CC1`, 0.53%. Under `O=C(Nc1ccc2nc3n(c(=O)c2c1)CCCCC3)C(=O)N1CCC(Cc2ccccc2)CC1` stands -0.67%. Under `COc1ccc(CCNC(=O)c2cc3c(=O)n4cccc(C)c4nc3n(C)c2=N)cc1` stands 13.4%; under `Cc1cccc2nc(-c3ccc(-c4ccc(CN5CCCC(N)C5)cc4)s3)[nH]c12` (stereo not given), 0.2%; under `C=C(C)Cn1cc(C2CCN(CCN3CCC(CNC(=O)c4ccc(-c5ccc(C#N)cc5)cc4)CC3)CC2)c2ccccc21`, 7.94%. Turning to `Fc1ccc2[nH]c(-c3ccccc3)nc2c1CN1CCC(N2CCCC2)CC1`, the inhibition is -0.78%.

As to `Cc1ccc(C2(CN3CCC(NC(=O)c4cc[nH]n4)CC3)CCCCC2)cc1`, the inhibition is 0.21%.

Take `Cc1cccc(C)c1N1CCN(C2CCC(NC(=O)/C=C/c3ccccc3)CC2)CC1` (stereo not given): the inhibition came to 1.7%. Under `O=C(CCCCCNC(=O)c1ccc(O)c(-c2ccc(Cl)c(Cl)c2)c1)NCc1cccc2ccccc12` stands 2.63%.

For the compound `Cc1ccc(CNC(=O)[C@H](CCCN)Nc2nc(NCC3CCCCC3)ncc2C)cc1`, the inhibition came to 3.55%. For `CNC(=O)c1c(NC(=O)c2cccs2)sc2c1CCCC2` the value was 1.2%. Under `Cc1cc(N/N=C/c2ccccc2[N+](=O)[O-])c2ccc(F)cc2n1` stands 2.1%; under `CC1CCCN(S(=O)(=O)c2cc(Br)cc3c2N(C(=O)C2CC2)CC3)C1` (stereo not given), 2.64%; under `Cc1cc(NC(=O)Nc2cccc(C#N)c2)c2ccccc2n1`, 4.37%. Turning to `CC(=O)c1ccccc1OCCSc1nnc(Cc2cccs2)n1C1CCCCC1`, the inhibition stood at 1.7%. Under `CC(Cc1ccc(NC(=O)c2ccc(CC(C)NCc3ccc(Cl)cc3)cc2)cc1)NCCc1cccc(Cl)c1` (stereo not given) stands 10.3%; under `NC1=NC(c2ccccc2)(c2ccccc2)C(=O)N1Cc1ccccc1Br`, 7.09%. For `O=C(NC1CCC(N2CCN(c3cccc(C(F)(F)F)c3)CC2)CC1)c1cc2ccccc2[nH]1` (stereo not given) the value was 8.24%; for `CCCN1CCN(CCNC(=O)c2cccc(Nc3nccc(Nc4ccc(Oc5ccccc5)cc4)n3)c2)CC1`, 0.38%. Turning to `CC1(C)NC(N)=NC(=N)N1OCCc1cccc2ccccc12`, the inhibition came out at 2.21%. With `CC1(C)NC(N)=NC(=N)N1OCc1cccc(Cl)c1Cl`, the inhibition turned out to be 2.02%.

The values above are taken from ChEMBL document CHEMBL3433997, “St. Jude Leishmania screening dataset” (2016).
